From PubChem BioAssay (NCI)
About 83,000 compounds went through this panel and 20% of them were active in at least one assay; those are over-represented in the sample as a whole.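 Method: cells in 96-well plates; compound added at one concentration; 48 h incubation; percent growth measured; values under 10 scored active.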 Unmarked numbers belong to inactive results. Calls of active or inactive are those of the source.

What was measured:
Assay in all cases: NCI-60 one-dose screen, 48 h (100 = growth as untreated, 0 = no growth, -100 = all killed)
Settings in all cases: 10 µM unless noted
NCI-H23 lung = test system: NCI-H23 lung
NCI-H226 lung = test system: NCI-H226 lung
NCI-H322M lung = test system: NCI-H322M lung
HOP-62 NSCLC = test system: HOP-62 NSCLC
NCI-H460 lung = test system: NCI-H460 lung
HOP-92 NSCLC = test system: HOP-92 NSCLC
NCI-H522 lung = test system: NCI-H522 lung
A549/ATCC NSCLC = test system: A549/ATCC NSCLC
786-0 renal = test system: 786-0 renal
COLO 205 colon = test system: COLO 205 colon
DU-145 prostate = test system: DU-145 prostate
K-562 leukemia = test system: K-562 leukemia
MALME-3M melanoma = test system: MALME-3M melanoma
MDA-MB-231 breast = test system: MDA-MB-231 breast
RXF 393 renal = test system: RXF 393 renal
SF-268 CNS = test system: SF-268 CNS
SF-295 CNS = test system: SF-295 CNS
SF-539 CNS = test system: SF-539 CNS
UACC-257 melanoma = test system: UACC-257 melanoma
M14 melanoma = test system: M14 melanoma

Row | Structure (SMILES) | growth (NCI-H23 lung) | growth (NCI-H226 lung) | growth (NCI-H322M lung) [%] | growth (HOP-62 NSCLC) | growth (NCI-H460 lung) | growth (HOP-92 NSCLC) | growth (NCI-H522 lung) | growth (A549/ATCC NSCLC) | growth (786-0 renal) | growth (COLO 205 colon) | growth (DU-145 prostate) | growth (K-562 leukemia) | growth (MALME-3M melanoma) | growth (MDA-MB-231 breast) | growth (RXF 393 renal) | growth (SF-268 CNS) [%] | growth (SF-295 CNS) [%] | growth (SF-539 CNS) | growth (UACC-257 melanoma) | growth (M14 melanoma)
1 | Cc1c(CC(=S)N2CCOCC2)nnn1-c1cccc(C(F)(F)F)c1 | 107% | 107% | 109 | 101% | 103% | 111% | 89.6% | 107% | 110% | 119% | 111% | 100% | 104% | 107% | 108% | 97.7 | 109 | 95.1% | 105% | 100%
2 | CCN1CCN(CC(=O)Nc2nc3ccc(NCc4ccc(F)cc4)cc3s2)CC1 | 90% | 90.9% | 94.3 | 91.8% | 98.8% | 61.3% | 104% | 99.8% | 93% | 78% | 95.1% | 58.8% | 90.7% | 91% | 94.8% | 94.3 | 99 | 74.1% | 108% | 91.4%
3 | CCCCNC(=O)Oc1ccc(/C(=C(/C)Cc2ccc(OC)cc2)c2ccc(OCCN3CCCCCC3)cc2)cc1 | 85% | 101% | 97.1 | 85.6% | 53.8% | 53.3% | 68.5% | 68% | 76.3% | 57% | 91.6% | 10.3% | 99.5% | 81.5% | 75.1% | 83.5 | 92.2 | 95.4% | 94.4% | 91.1%
4 | Ic1ccccc1I | 98.9% | 90.5% | 126 | 90.3% | 104% | 90.2% | 100% | 98.5% | 92% | 127% | 116% | 103% | 131% | 111% | 100% | 111 | 106 | 104% | 88.3% | 94.3%
5 | Cc1ccc2nc(-c3ccc(C(=O)NNC(=S)Nc4ccccc4)cc3)[nH]c2c1 | 91.5% | 92.7% | 99.7 | 95.3% | 94.4% | 99.8% | 95% | 101% | 94.8% | 119% | 102% | 62.5% | 94.5% | 99.6% | 91.1% | 99.7 | 90 | 99.4% | 102% | 88.6%
6 | CCOc1c(OC)cc2c(c1O)C(=O)N[C@@H]1[C@@H](O)[C@@H](O)[C@H](O)C[C@@H]21 | 107% | 99.8% | 103 | 98.6% | 112% | 85.2% | 92.3% | 94.7% | 102% | 115% | 109% | 91.2% | 102% | 106% | 109% | 102 | 102 | 97.7% | 100% | 105%
7 | CC1(C)OB(O)c2cc(-c3nc4ccc5[nH]ncc5c4c4c3CCCC4)ccc21 | 62.8% | 55% | 57 | 68.2% | 34.1% | 73.9% | 77.9% | 56.4% | 66.1% | 80.9% | 54.8% | 44.5% | 60.5% | 47.9% | 35.3% | 57.4 | 63.1 | 73.6% | 77.5% | 52%
8 | Nc1ncnc2c1N=C(c1ccc3c(c1)OCO3)CC(c1cccc(Nc3ccnc4cc(C(F)(F)F)ccc34)c1)N2 (stereo not given) | 84.2% | 78.1% | 94.3 | 84.5% | 90.7% | 53.8% | 73.6% | 68.6% | 82.5% | 115% | 87.3% | 21% | 84.3% | 88.4% | 80.5% | 83.6 | 87.6 | 98.9% | 74.9% | 94.2%
9 | COc1ccc(-c2nc3c(N)c(CO)cnc3s2)cc1 | 86.7% | 41.6% | 76 | 100% | 97.6% | 77% | 92.1% | 91.7% | 95% | 104% | 86.6% | 97.2% | 101% | 94.4% | 74.7% | 76.2 | 93.1 | 89.7% | 110% | 99.4%
10 | Cc1n[nH]c2ccc(Br)cc2c1=O | 98.3% | 96.5% | 98.7 | 93.9% | 110% | 103% | 83.6% | 99% | 102% | 106% | 104% | 91.4% | 97.4% | 121% | 103% | 107 | 87 | 98.1% | 108% | 103%
11 | CCCCC#Cc1c(I)n(C)c(=O)[nH]c1=O | 14.4% | 39.8% | 101 | 93.9% | 103% | -89.7% (active) | -13.4% (active) | 70.9% | 98.2% | -36.8% (active) | 20.8% | -43.7% (active) | -85.4% (active) | -67.7% (active) | -81.7% (active) | 26.5 | 92.3 | 66.7% | -48.4% (active) | -7.41% (active)
12 | COc1ccccc1C(=O)Nc1cccc(NC(=O)c2ccoc2C)c1 | 47.5% | 70.7% | 59.5 | 49.5% | 13.9% | 47.2% | 13.9% | 28.2% | 32.9% | 39.2% | 53.3% | 8.76% (active) | 60.4% | 59.4% | 50.1% | 48.2 | 29.8 | 27.2% | 33.3% | 13.1%
13 | COc1ccc(C2=NN(C(C)=O)C(c3cn(-c4ccccc4)nc3-c3ccc(Cl)cc3)C2)cc1 (stereo not given) | 9.25% (active) | 33.6% | 47.8 | -19.3% (active) | 5.58% (active) | 18.1% | 47.5% | 14.3% | -17.5% (active) | 4.9% (active) | 17.4% | 13.1% | 52% | 17.2% | -10.5% (active) | 27.2 | 42.4 | 15.8% | 66.4% | 17.2%
14 | CCN(CC)CCCN1C(=O)c2c(c(C)c3c(oc4ccc(O)cc43)c2C)C1=O | 92.7% | -44.7% (active) | 81.3 | 89.9% | -25.9% (active) | 69.3% | 80% | -76.8% (active) | -72.6% (active) | 64% | -58.8% (active) | 3.9% (active) | 87% | -80.9% (active) | 61.3% | 66 | 109 | 1.71% (active) | 102% | 86.6%
15 | CCN1CCN(C(=O)[C@]23CC[C@@H](C)[C@H](C)[C@@H]2C2=CC[C@@H]4[C@@]5(C)C/C(=C/c6cccnc6)C(=O)C(C)(C)[C@@H]5CC[C@@]4(C)[C@]2(C)CC3)CC1 | 34.2% | 47.8% | 65.7 | 44.5% | 7.51% (active) | 56.9% | 17.7% | 32% | 42.4% | 11.5% | 48% | 6.46% (active) | 12% | 34.7% | 3.08% (active) | 51 | 37.3 | 8.77% (active) | 26% | 40.9%
